Measured values taken from PubChem BioAssay AID602364 (National Center for Advancing Translational Sciences (NCATS), 2012).
Inconclusive results are not listed. Calls of active or inactive are those of the source. Calls follow the shape of the dose curve; as a rule, active = well fitted inhibition curve with a large enough effect; inconclusive = small, poorly fitted or top-dose-only effect; inactive = flat fitted curve, though single readings scatter.

Molecular target: Luciferin 4-monooxygenase (Photinus pyralis) (UniProt P08659)
Sequence (P08659 whole entry, looked up): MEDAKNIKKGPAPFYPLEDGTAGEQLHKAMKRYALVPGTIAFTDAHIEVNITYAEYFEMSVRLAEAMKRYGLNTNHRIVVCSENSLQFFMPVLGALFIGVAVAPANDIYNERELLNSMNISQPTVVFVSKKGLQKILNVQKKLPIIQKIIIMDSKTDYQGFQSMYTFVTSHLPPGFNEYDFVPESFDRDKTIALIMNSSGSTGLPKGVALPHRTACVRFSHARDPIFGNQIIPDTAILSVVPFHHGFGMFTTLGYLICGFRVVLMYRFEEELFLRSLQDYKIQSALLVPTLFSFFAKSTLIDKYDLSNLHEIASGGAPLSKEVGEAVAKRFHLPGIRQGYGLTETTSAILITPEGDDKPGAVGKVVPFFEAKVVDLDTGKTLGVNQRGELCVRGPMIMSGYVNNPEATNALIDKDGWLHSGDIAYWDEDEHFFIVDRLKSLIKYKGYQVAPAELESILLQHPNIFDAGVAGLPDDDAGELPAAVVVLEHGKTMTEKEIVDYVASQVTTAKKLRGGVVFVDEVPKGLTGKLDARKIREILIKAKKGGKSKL
Test: FLuc inhibitory activity for the follow-up compounds in a biochemical assay with 1mM ATP
Conditions: purified P. pyralis luciferase, luminescence; series mostly up to 57.5 µM; activity change, negative = inhibition: at the top concentration
Source text: NCGC Assay Overview: Firefly (Photinus pyralis) luciferase is one of the most commonly used transcriptional reporters. It is considered one of the more dynamically responsive reporters - that is, responsive to changes in reporter transcription - as it requires no post-translational modifications and is enzymatically active directly after protein synthesis (Wood, 1998). With no endogenous expression in mammalian cells and without the requirement of external excitation, it offers very little background signal, thus generally providing excellent signal to background for most assays. Previous profiling work to determine the prevalence of compounds that affect FLuc enzymatic activity (PubChem AID 411) identified that ~3% of the MLSMR library (then at ~72K) inhibited FLuc. […] Of the compounds identified in this profile that inhibited FLuc, 151 compounds were selected for further analysis, in an effort to better understand their mode of inhibiting FLuc. The assay described here was to determine the activity of the compounds in a FLuc assay that contained a KM concentration of D-luciferin and a high concentration (1mM) of ATP.
NCGC Assay Protocol Summary: Reagents: 50mM Tris acetate, pH 7.5; 10mM Mg acetate; 10uM D-luciferin (Sigma #L9504); 1mM ATP; 0.01% Tween-20; 0.05% BSA; 10nM P. pyralis luciferase (Sigma #L9506) Control compounds used were two known firefly luciferase inhibitors (3-(5-(3-chlorophenyl)-1,2,4-oxadiazol-3-yl)benzoic acid and 5-(2-fluorophenyl)-3-phenyl-1,2,4-oxadiazole), and DMSO. Three microliters containing firefly luciferase substrates in buffer (final concentrations: 50mM Tris acetate, pH 7.5, 10mM Mg acetate, 0.01% Tween-20, 0.05% BSA, 10uM D-luciferin, 1mM ATP) are dispensed into each well of a Greiner white, solid-bottom 1536-well format plate using a flying reagent dispenser (FRD). These assay plates were then treated with 23nL of compound or DMSO using a Kalypsys pin tool, which allows for delivery of a 12-point intraplate titration of each compound to the assay plate (quantitative HTS), with a final compound concentrations ranging from approximately ~60uM to 0.3nM. One microliter of firefly luciferase in […] Tris-acetate buffer was then delivered by FRD to each well for a final enzyme concentration of 10nM. Luciferase activity was then measured using a ViewLux CCD imager (PerkinElmer), with an average exposure time of 2-30 seconds (2X binning, medium/high gain).

O=C(Nc1ccccc1C(=O)O)c1cccc(S(=O)(=O)N2CCCC2)c1 was tested. Which Potency did it give?
Its Potency is 16.3 µM (active).

How did the Potency turn out when O=C(Nc1ccccc1C(=O)O)c1cccc(NC(=O)c2ccccc2Cl)c1 was run?
The Potency was 20.6 µM (active).

Which Potency does the source give for COc1ccc2nc(NC(=O)Cc3cccs3)sc2c1 here?
Its Potency is 4.11 µM (active).

Which Potency does the source give for O=C(Nc1ccccc1C(=O)O)c1cccc(C(=O)Nc2ccccc2C(=O)O)c1 here?
Its Potency is 11.6 µM (active).

For COc1ccc2nc(NC(=O)c3ccco3)sc2c1, which Potency is on record?
The Potency was 0.183 µM (active).

With Cc1ccc2sc(-c3ccc(NC(=O)c4cc(-n5cnnc5)ccc4Cl)cc3)nc2c1 as the molecule, how does the Potency read?
Its Potency is 1.63 µM (active).

For Nc1ccccc1C(=O)Nc1cccc(C(=O)O)c1, which Potency is on record?
The Potency was 3.66 µM (active).

Which Potency does the source give for Cc1ccc2nc(-c3ccc(N)cc3)sc2c1 here?
The Potency was 0.0231 µM (active).

How did the Potency turn out when Cc1ccc2sc(-c3ccc(N)cc3)nc2c1 was run?
The Potency was 0.0366 µM (active).

With COc1cccc(OC)c1C(=O)Nc1cccc(C(=O)Nc2cccc(C(=O)O)c2)c1 as the molecule, how does the Potency read?
The Potency was 4.61 µM (active).

For O=C(Nc1ccccc1C(=O)O)c1cccc(NC(=O)c2ccco2)c1, which Potency is on record?
The Potency was 18.3 µM (active).

For Nc1ccc(-c2nc3cc(N)ccc3s2)cc1, which Potency is on record?
Its Potency is 0.259 µM (active).

How did the Potency turn out when O=C(Nc1ccccc1C(=O)O)c1cccc(NC(=O)c2ccc(Br)o2)c1 was run?
The Potency was 32.6 µM (active).

With O=C(Nc1ccccc1C(=O)O)c1cc(S(=O)(=O)NCc2ccccc2)ccc1Cl as the molecule, how does the “activity change, negative = inhibition” value read?
The value was 0.773% (inactive).

Which Potency does the source give for COc1cccc(-c2nc3ccccc3s2)c1 here?
Its Potency is 0.326 µM (active).

Which Potency does the source give for COc1ccc2nc(NC(=O)c3ccc4ncsc4c3)sc2c1 here?
The Potency was 1.46 µM (active).

How did the “activity change, negative = inhibition” value turn out when COc1ccccc1C(=O)Nc1ccc(C(=O)O)cc1 was run?
The value was -2.29% (inactive).

With Cc1ccc(S(=O)(=O)N2CCN(C(=O)c3ccccc3-c3nc4ccccc4s3)CC2)c(C)c1 as the molecule, how does the “activity change, negative = inhibition” value read?
The value was -5.52% (inactive).

CCOc1ccc2nc(NC(=O)c3ccccn3)sc2c1 was tested. Which Potency did it give?
Its Potency is 0.13 µM (active).

Which “activity change, negative = inhibition” value does the source give for COc1ccc(NS(=O)(=O)c2cccc(C(=O)Nc3ccccc3C(=O)O)c2)cc1 here?
Its value is -2.81% (inactive).

COc1ccc2nc(NC(=O)c3cccs3)sc2c1 was tested. Which Potency did it give?
The Potency was 7.3 µM (active).

Which Potency does the source give for CN=c1scc(-c2ccccc2F)n1/N=C/c1ccc[nH]1 here?
The Potency was 0.058 µM (active).

For Cc1ccc(C(=O)Nc2cccc(C(=O)O)c2)cc1, which Potency is on record?
Its Potency is 0.651 µM (active).

With O=C(Cc1ccccc1)Nc1ccc(C(=O)Nc2ccccc2C(=O)O)cc1 as the molecule, how does the Potency read?
The Potency was 20.6 µM (active).

For Cc1c(NC(=O)c2cc(-n3cnnc3)ccc2Cl)cccc1-c1nc2ccccc2s1, which Potency is on record?
Its Potency is 2.91 µM (active).

Which Potency does the source give for O=S(=O)(c1ccc(-c2nc3ccccc3s2)cc1)N1CCCC1 here?
The Potency was 0.919 µM (active).

With Nc1ccc(C(=O)Nc2ccccc2C(=O)O)cc1 as the molecule, how does the Potency read?
Its Potency is 14.6 µM (active).

With Cc1ccccc1C(=O)Nc1cccc(C(=O)Nc2ccccc2C(=O)O)c1 as the molecule, how does the Potency read?
The Potency was 32.6 µM (active).

For CCOc1c(Cl)cc(C(=O)Nc2ccccc2C(=O)O)cc1Cl, which Potency is on record?
Its Potency is 18.3 µM (active).

Cc1ccc2nc(-c3ccc(NC(=O)CN4CCN(C(=O)c5ccco5)CC4)cc3)sc2c1 was tested. Which Potency did it give?
Its Potency is 4.11 µM (active).

For O=C(Nc1ccccc1C(=O)O)c1ccc(NC(=O)C2CC2)cc1, which Potency is on record?
Its Potency is 3.66 µM (active).

How did the “activity change, negative = inhibition” value turn out when COc1cc(C(=O)Nc2cc(C)c(O)c(-c3nc4ccccc4s3)c2)cc(OC)c1OC was run?
Its value is 2.73% (inactive).

For Cc1c(NC(=O)C(C)(C)C)cccc1-c1nc2ccccc2s1, which Potency is on record?
Its Potency is 25.9 µM (active).

Which Potency does the source give for Cn1c(N/N=C/c2cc3ccccc3nc2Cl)nc2ccccc21 here?
The Potency was 14.6 µM (active).

O=C(O)c1ccc(NC(=O)c2ccccc2NC(=O)c2ccccc2Br)cc1 was tested. Which “activity change, negative = inhibition” value did it give?
The value was -3.88% (inactive).

How did the “activity change, negative = inhibition” value turn out when CCCOc1cccc(C(=O)Nc2ccc(-c3nc4ccccc4s3)c(Cl)c2)c1 was run?
Its value is 2.04% (inactive).

COc1ccc(Br)cc1C(=O)Nc1ccc(C(=O)O)cc1 was tested. Which “activity change, negative = inhibition” value did it give?
Its value is -16.8% (inactive).

For CCn1c(C)nc2cc(-c3nc4n(n3)Cc3ccccc3-4)ccc21, which Potency is on record?
Its Potency is 0.0326 µM (active).

CN(C)S(=O)(=O)c1ccc(C(=O)Nc2ccccc2C(=O)O)cc1 was tested. Which Potency did it give?
Its Potency is 32.6 µM (active).

How did the Potency turn out when COc1ccc(C(=O)Nc2ccccc2C(=O)Nc2ccc(C(=O)O)cc2)cc1 was run?
Its Potency is 18.3 µM (active).
